Compounds with a hit are over-represented: about 5.3% of the library has one in this group of screens.
Coupling enz: coupling enzyme interference in Giardia aldolase counter-screen; coupling enzyme system counterscreen, AmpLite Red fluorescence; activity change, negative = inhibition, % at 58.2 µM, hits read low; 290,000 compounds, 0.67% hits; in the data active means activity change below about -30%
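Counterscreen lacking aldolase: glyceraldehyde-3-phosphate coupling-enzyme reagent preincubated 10 min at RT with compound (at 57.5 uM final), then substrate/coupling system with AmpLite Red added; fluorescence read at 525/598 nm after 20 min RT.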
JMJD2E inh: blocks human JMJD2E demethylase activity | B2RXH2 | JMJD2E catalytic domain, FDH-coupled NADH fluorescence (FDH is formaldehyde dehydrogenase) | Potency, µM (titrated, usually from 57.1 µM), without a hit: at the top dose activity change, negative = inhibition, most hits filed as inhibitors | 230,000 compounds, 1.6% hits | AID 2147; active means well fitted inhibition curve with a large enough effect, not every such curve was filed as active; inconclusive means small, poorly fitted or top-dose-only effect, or another doubt; inactive means no such curve, though single readings can be large or run the other way;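 further: potency means the concentration at half of the fitted maximal effect; 0% = wells with enzyme and -100% = buffer wells without enzyme; nearly all actives have a fitted effect of over 50% in size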
Target sequence (B2RXH2 1-337 limits assumed): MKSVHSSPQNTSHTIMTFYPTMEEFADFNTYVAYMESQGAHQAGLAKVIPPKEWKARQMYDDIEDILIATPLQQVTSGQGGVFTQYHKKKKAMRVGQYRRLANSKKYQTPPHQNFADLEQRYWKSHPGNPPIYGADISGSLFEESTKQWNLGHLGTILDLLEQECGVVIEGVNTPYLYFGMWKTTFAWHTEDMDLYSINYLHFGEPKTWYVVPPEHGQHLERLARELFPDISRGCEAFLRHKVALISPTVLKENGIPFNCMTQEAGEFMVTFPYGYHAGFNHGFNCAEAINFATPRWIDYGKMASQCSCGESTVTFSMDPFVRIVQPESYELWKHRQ
Tau fluor cs: counter-screen for tau fibril formation inhibitors | Potency, µM (doses to about 57.7 µM), for the others: at the top dose activity change, negative = decrease | 280,000 compounds, 0.93% hits | tau K18 P301L Alexa594 fluorescence, heparin fibrillization; further: potency means the concentration at half of the fitted maximal effect; nearly all actives have a fitted effect of over 55% in size
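Human K18 P301L tau (15 uM unlabeled plus 0.24 uM Alexa 594-labeled, final) in 100 mM sodium acetate pH 7 was mixed with compound and 20 uM heparin and incubated 6 hr at 37 C.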
Tau FP inhib: inhibitors of human tau fibril formation. Potency, µM (doses to about 57.7 µM), for inactives: at the top dose activity, negative = inhibition, actives largely listed as inhibitors. 280,000 compounds, 0.39% hits. P10636. K18 P301L tau heparin fibrillization, Alexa594 FP, 6 h; further: potency means the concentration at half of the fitted maximal effect; nearly all actives have a fitted effect of over 55% in size
Target sequence (P10636 561-689 P618L limits assumed): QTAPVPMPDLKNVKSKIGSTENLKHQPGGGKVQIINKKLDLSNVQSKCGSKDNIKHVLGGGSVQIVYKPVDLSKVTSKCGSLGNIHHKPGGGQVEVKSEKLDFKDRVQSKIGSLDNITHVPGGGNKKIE
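Compound effects on tau fibrillization are measured by Alexa 594 fluorescence polarization (ex 555, em 632 nm). K18 P301L tau is used at 15 uM with 0.24 uM labeled tracer, and 20 uM heparin induces aggregation over 6 hr at 37 C.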
Tau ThT inhib: blocks human tau fibril formation measured by thioflavin T | P10636 | recombinant tau K18 P301L (four-repeat tau fragment), heparin-induced fibrillization, ThT fluorescence | Potency, µM (series often up to 57.4 µM), inactives show at the highest dose activity, negative = inhibition, usual class: inhibitors | 270,000 compounds, 2.1% hits | AID 1460; further: potency means the concentration at half of the fitted maximal effect; nearly all actives have a fitted effect of over 55% in size
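K18 P301L tau (15 uM + 0.24 uM Alexa 594-tagged), heparin 20 uM, NaOAc pH 7, 6 h 37 C; ThT 30 uM, 1 h RT, ex 450/em 510 nm.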
Sfp inh: inhibitors of Bacillus subtilis Sfp phosphopantetheinyl transferase; Q9F4F7; Biochemical Sfp PPTase activity, qHTS; Potency, µM, for the others: largest response in the series, negative = inhibition, actives largely listed as inhibitors; 310,000 compounds, 3.5% hits; AID 1490;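 further: the enzyme is Sfp with the accession as filed and its product quenches rhodamine fluorescence; potency means the concentration at half of the fitted maximal effect; 0% = enzyme reaction without inhibitor and -100% = no enzyme wells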
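Buffer: 50 mM Hepes-Na pH 7.6, 10 mM MgCl2, 0.01% Nonidet P-40, 0.01% BSA. Enzyme 15 nM, pre-exposed to compound 15 min; substrates then added and fluorescence change tracked over 30 min.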
* marks the source's active call; other numbers are inactive results; ? = inconclusive; . = no result shown; ! = a repeat was not active; [ ] = remark or other dose. Unless noted, the call rests on the fitted dose curve; in most records, active means well fitted curve in the direction sought with a large enough effect; inconclusive means small, poorly fitted or top-dose-only effect, or another doubt; inactive means no such curve, though single readings can be large; an effect the other way counts as inactive or inconclusive. Unless noted, on the % scale 0 is the no-effect control and ±100 the full control effect.

SMILES | Coupling enz | JMJD2E inh | Tau fluor cs | Tau FP inhib | Tau ThT inhib | Sfp inh
CC(=O)c1ccc(NC(=O)Cn2c3ncccc3c(=O)n2-c2ccc(C)cc2)cc1 | . | . | ? | ? | -12.4% | .
Cc1ccc(-c2nn3c(C)nnc3s2)cc1NC(=O)c1ccc(-c2ccc(Cl)cc2Cl)o1 | 0.3 | ? | 7.2% | 4.9% | -25.2% | 12.6µM*
Cn1cc(C(=O)N/N=C/c2ccc(Br)c([N+](=O)[O-])c2)c2ccccc21 | 0.8 | -7.6% | 14.1µM*[quencher] | ? | . | 6.2%
c1coc(C2Nc3cccc4cccc(c34)N2)c1 | -16.9 | -22.2% | 7.94µM*[quencher] | ? | 11.2µM* | 3.16µM*
COc1ccc(OC)c(N2C(=O)C(Cl)=C(N3CCOCC3)C2=O)c1 | 3.0 | -3.4% | ? | 25.1µM* | 14.1µM* | 3.6%
CCCN(C(=O)c1cc(S(=O)(=O)N2CCc3ccccc32)cn1C)c1ccc(OCC)cc1 | . | . | -2.9% | -2.5% | 0.4% | .
COc1ccc(/C=C/C(=O)c2ccc(O)cc2O)cc1 | 2.2 | -0.7% | ? | -15.2% | 11.2µM* | -61.5%
Oc1c(C(c2ccccc2Cl)N2CCCC2)ccc2cccnc12 (centres undefined) | -6.2 | ? | -3.3% | 2.3% | ? | 1.7%
CCc1c(C)sc2c1CCN(C(=O)Nc1ccc(F)c(Cl)c1)C2c1ccc(F)cc1 (centres undefined) | . | . | -13.4% | ? | 5.5% | .
Cc1ccc(/C=N/NC(=O)c2ccncc2)o1 | 1.0 | -0.1% | -4.5% | -2.5% | 0.8% | -19.0%
COc1ccc(CN2CC(=O)N(c3cc(Cl)ccc3OC)C2=S)cc1OC | -0.2 | . | . | . | . | -17.6%
O=C(N/N=C/c1ccc(N2CCOCC2)o1)c1ccccc1[N+](=O)[O-] | -6.4 | ? | -27.9% | -4.0% | ? | 15.8µM*
O=C(Nc1ccc(F)cc1)c1cccc(N2CCCS2(=O)=O)c1 | . | . | -4.5% | 0.8% | -1.2% | .
COc1ccc(NC2=C(Cl)C(=O)N(c3ccccc3)C2=O)c(OC)c1 | -0.3 | -37.4% | ? | -11.3% | ? | 15.5%
C=CCSc1ncnc2c1oc1nc3c(cc12)COC(C)(C)C3 | -2.9 | 3.5% | -16.0% | 0.0% | -8.8% | 13.5%
C[C@]12CCC(=O)C=C1CC[C@@H]1[C@@H]2[C@@H](O)C[C@@]2(C)[C@H]1CC[C@]2(O)C(=O)COP(=O)(O)O | . | . | . | . | . | 19.3%
O=C(O)CCN1C(=O)C(=C2CCCCCC2)SC1=S | -1.8 | ? | -2.0% | -5.8% | -9.7% | 50.1µM*
Cc1ccc(Cn2c(C(=O)NCc3ccccc3Cl)cc3sccc32)cc1 | . | . | -28.6% | -10.1% | -6.3% | .
COc1ccccc1N1CCN(CCCNC(=O)c2cnn(-c3ccccc3)c2C2CCN(C(=O)OC(C)(C)C)CC2)CC1 | . | . | -6.5% | -2.1% | -8.6% | .
O=C(Nc1nccs1)c1cnccn1 | -1.0 | 0.9% | 1.2% | 4.2% | -4.9% | ?
CN1CCN(c2oc(COc3ccc(-c4ccccc4)cc3)nc2C#N)CC1 | -1.1 | -15.5% | -16.9% | 8.4% | ? | 31.6µM*
CCc1ccc(OCC(=O)N(Cc2ccc(C(C)C)cc2)C2CCS(=O)(=O)C2)cc1 (centres undefined) | . | . | -15.1% | ? | ? | .
O=C(COc1ccccc1C(=O)N/N=C\c1ccc(O)c(O)c1)N/N=C/c1ccc(O)c(O)c1 | -2.7 | 12.6µM* | ? | 9.8% | 12.6µM* | ?
Clc1ccc(C2=C3CCCCn4c(-c5ccccc5)c[n+](c43)C2)cc1 | -2.1 | ? | -10.3% | -9.1% | ? | 79.4µM*
Cc1oc2c(c1C(=O)NCc1cccnc1)C(=O)c1ccccc1C2=O | -26.5 | ? | -18.8% | 0.4% | -17.1% | -0.5%
SMILES | Coupling enz | JMJD2E inh | Tau fluor cs | Tau FP inhib | Tau ThT inhib | Sfp inh
CCc1nnc(NS(=O)(=O)c2ccc(Nc3ccc([N+](=O)[O-])c4nonc34)cc2)s1 | 0.1 | -1.3% | -13.5% | 3.8% | 14.1µM* | 10.8%
CC(=O)N(C1=C(N)C(=O)c2ccccc2C1=O)c1ccccc1 | -34.1* | . | . | . | . | 13.0%
O=Cc1cc(N=Nc2cccc(C(=O)O)c2)ccc1O | 21.4 | -25.4% | -12.6% | -8.3% | 3.98µM* | -7.2%
C=CCNC(=S)NC(=O)c1csc([N+](=O)[O-])c1 | -1.7 | -7.5% | -12.3% | -10.6% | ? | 56.2µM*
CCOc1ccc(OCC)c(NS(=O)(=O)c2cc(-c3onc(C)c3C)ccc2OC)c1 | . | . | -18.8% | -1.6% | 6.4% | .
COc1ccc2c(c1)CCc1sc(NC(=O)c3ccco3)nc1-2 | -23.2 | ? | 14.1µM*[quencher] | -6.0% | 12.6µM* | ?
Cc1ccc(CNC(=O)c2ccc3c(=O)[nH]c4c(C(=O)NCC5CCCO5)sc(=S)n4c3c2)cc1 (centres undefined) | 3.8 | -4.5% | ? | -2.9% | 8.91µM* | ?
CN(C)c1ccc(/C=C2\SC(=S)N(Nc3ncc(C(F)(F)F)cc3Cl)C2=O)cc1 | -1.0 | 0.2% | -13.8% | -14.1% | ? | 50.1µM*
O=C(Cc1ccc(Cl)cc1)NCc1ccccc1Cl | 0.7 | -0.9% | -7.6% | -5.2% | -3.6% | -3.7%
COc1ccc(-c2c(-c3ccc(OCC(=O)NN)cc3O)n[nH]c2C)cc1OC | -1.7 | . | . | . | . | 3.1%
CN(C)CC1CCCCC1OC(=O)/C=C/c1ccccc1 (centres undefined) | -0.7 | 4.8% | 17.2% | 1.4% | . | 23.7%
Cc1ccc(C(OCC(C)(C)C[N+](C)(C)C)c2ccccc2)cc1 (centres undefined) | -2.4 | 4.2% | -10.1% | -1.8% | -12.2% | 44.7µM*
Cc1cc(C)n(-c2ccc([N+](=O)[O-])cc2-c2nn[nH]n2)n1 | 1.5 | -10.0% | 5.6% | 6.9% | -1.3% | 79.4µM*
Cc1ccc(NCC(=O)N/N=C/c2cc(O)ccc2[N+](=O)[O-])cc1 | -10.2 | -4.2% | -26.6% | 2.6% | 14.1µM* | 17.4%
O=C(CN1CCN(S(=O)(=O)c2ccc(F)cc2)CC1)c1ccc(O)c(O)c1 | -6.4 | 4.47µM* | ? | ? | ? | 17.8µM*
CCCCCC(=O)Nc1cccc(C2=NOC3(C2)C[C@H](C(N)=O)N(C(=O)CC#N)C3)c1 (some centres undefined) | -2.5 | -28.8% | 5.9% | 4.1% | 2.6% | 7.2%
Cc1ccc(N2C(=O)CC(Sc3ccccc3C(=O)O)C2=O)c([N+](=O)[O-])c1 (centres undefined) | 5.0 | -13.4% | -22.5% | -1.6% | ? | 7.08µM*
Cc1ccc(C(=O)Nc2cccc(C(F)(F)F)c2)cc1Nc1ccccn1 | 0.7 | -28.8% | ? | -6.5% | -3.3% | -1.9%
